EWS-Fli block – EWS/Fli-driven NR0B1 reporter inhibitors, primary screen, A673 cells, NR0B1 luciferase, luminescence, MLPCN library | AID 651661, 2012 | inhibition, % at 12.6 µM | viability-normalised | actives 0.67% (n = 350,000);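 active = mean inhibition of at least 50% after viability correction, with every replicate also passing that limit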;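 note: firefly luciferase signal divided by Alamar Blue viability fluorescence both relative to DMSO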
PAX8 reporter – inhibitors of PAX8-driven TPO luciferase reporter, primary screen, RMG-I cells, single concentration; SteadyGlo, 24 h; inhibition, % at 12.6 µM; actives 1.2% (n = 360,000); AID 652154, 2013;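 active = mean replicate inhibition at least 60% with every replicate also reaching 60%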;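 note: luciferase light reporting Pax8 driven TPO promoter activity; plate controls were median of neutral control wells for no effect and mitoxantrone controls for full effect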
KKLEB tox – cytotoxicity in KKLEB CF airway cells, primary screen, cytotoxicity control for CF NF-kB inhibitor project, cell-based, uHTS, fluorescence assay plates. KKLEB CF airway cells viability, ATPlite luminescence, overnight; active compounds read low; cells stimulated with P. aeruginosa culture filtrate. activity change (cytotoxicity), % at 5 µM. actives 0.36% (n = 360,000);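 active = corrected activity change at or below -50% at 5 µM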
CF NFkB block – inhibitors of PAF-induced NF-kB signaling, primary screen, cell-based, GFP fluorescence, uHTS. AID 588850, 2011. KKLEB NF-kB-GFP reporter, GFP fluorescence overnight. inhibition, % at 5 µM. actives 0.86% (n = 360,000);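 active = at least 50% inhibition at 5 µM, scaled per plate between neutral and stimulator controls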;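 note: PAF is a Pseudomonas aeruginosa culture filtrate used as stimulus; plate controls were PAF-stimulated DMSO wells for no effect and unstimulated DMSO wells for full effect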
HIF-2a inh – HIF-2a reporter inhibitors, primary screen, luminescence, 786-0 RCC cells; actives 0.72% (n = 360,000); inhibition, % at 18.8 µM; 786-0 RCC cells HIF-2a reporter, luciferase luminescence, overnight; AID 624352, 2012;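 active = inhibition of the luminescence signal of 40% or more relative to plate controls, in a single-dose primary screen at 18.75 µM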
The depositor's hits bear a star; / = no result shown. An excerpt weighted towards active compounds, which were near 2.1% of everything screened.

SMILES	EWS-Fli block	PAX8 reporter	KKLEB tox	CF NFkB block	HIF-2a inh
O=C(CCl)Nc1ccc(S(=O)(=O)NC2=NCCCCC2)cc1	11	17	7	-87	20
Cc1ccc(S(=O)(=O)Nc2ccc3c(c2)C(=O)N([C@H](C)CO)C[C@H](C)[C@H](CN(C)C(=O)Nc2ccccc2)OCCCC[C@H](C)O3)cc1	-1	24	/	/	/
CCC(=O)N1c2ccc(S(=O)(=O)CCC(=O)N3CCn4c3nc3ccccc34)cc2CC1C (stereo unspecified)	/	106*	-5	4	17
CC1(C)Cc2c(sc3nc(SCC(=O)O)nc(N)c23)CO1	-7	-10	-3	18	15
CCc1ccc(NC2=CC(=O)C(=O)c3ccccc32)cc1	-38	-103	-91*	96*	-112
CCCNC(=O)C[C@H]1CC[C@@H]2[C@@H](COc3ccc(NC(=O)c4ccc(OC)cc4)cc3C(=O)N2C)O1	-23	-6	/	/	/
COC(=O)C1=C(SC)N(c2ccccc2)C(c2ccccc2)CC1=O (stereo unspecified)	7	91*	-8	4	-1
CCCNC(=O)N1CC(=O)N2[C@H](CO)[C@@H](c3ccc(-c4ccc(C)cc4)cc3)[C@H]2C1	-6	26	/	/	/
COc1ccc(/C=N/NC(=O)CCn2cnc(-c3ccccc3)c2-c2ccccc2)cc1OC	54*	5	-21	28	7
C[C@H]1CN([C@@H](C)CO)C(=O)c2cc(C#Cc3ccncc3)cnc2O[C@@H]1CN(C)C(=O)CN(C)C	0	/	/	/	/
C[C@@H]1CN([C@@H](C)CO)C(=O)Cc2cc(N(C)C)ccc2O[C@@H]1CN(C)S(=O)(=O)c1ccccc1	/	4	/	/	/
O=c1oc2ccccc2cc1-c1nc2c(s1)CCCC2	60*	/	-19	-13	-72
CO[C@@H]1CN(C)C(=O)c2cc(NS(C)(=O)=O)ccc2OC[C@H](C)N(Cc2cncnc2)C[C@@H]1C	6	-1	/	/	/
Cc1noc(C)c1S(=O)(=O)Nc1ccc2c(c1)CC(=O)N([C@@H](C)CO)C[C@H](C)[C@@H](CN(C)Cc1ccncc1)O2	-7	-11	/	/	/
CC(Oc1ccc(F)cc1)C(=O)Nc1nc(-c2ccccn2)cs1 (stereo unspecified)	27	69*	12	3	11
COc1ccc(C#Cc2ccc3c(c2)[C@]2(C(=O)N3)[C@H](C(N)=O)[C@H]3C(=O)O[C@H](c4ccccc4)[C@H](c4ccccc4)N3[C@@H]2c2ccc(O)cc2)cc1	7	/	/	/	/
COc1ccc(S(=O)(=O)N(C)C[C@H]2Oc3c(NC(=O)c4cnccn4)cccc3C(=O)N([C@@H](C)CO)C[C@H]2C)cc1	4	/	/	/	/
Cc1ccc2nc(SCC(=O)c3c(N)n(C)c(=O)n(C)c3=O)[nH]c2c1	54*	9	-13	-34	-15
CNC[C@@H]1OCCCC[C@H](C)Oc2ccc(NC(=O)Nc3ccc4c(c3)OCO4)cc2C(=O)N([C@@H](C)CO)C[C@@H]1C	-5	-13	/	/	/
COC(=O)c1c(NC(=O)CCl)sc(C(=O)N2CCOCC2)c1C	27	36	-40	50*	-2
Cc1ccc(-c2cc(C(=O)N3CCOCC3)no2)cc1	54*	9	3	-36	31
O=C(CCS(=O)(=O)c1ccccc1)Nc1nc(-c2ccccn2)cs1	13	73*	13	18	1
O=C(Nc1cccc(S(=O)(=O)NCc2ccco2)c1)c1cc(-c2ccccc2)nc2ccccc12	17	76*	2	-20	11
NC(=O)NCC#Cc1ccc2c(c1)[C@]1(C(=O)N2)[C@H](c2ccccc2OCCO)N2[C@H](c3ccccc3)[C@H](c3ccccc3)OC(=O)[C@H]2[C@@H]1C(=O)N1CCCCCCC1	1	23	/	/	/
COc1ccc(CCN2CCC(Nc3nc4ccccc4n3Cc3ccc(F)cc3)CC2)cc1	33	74*	-11	3	-14
SMILES	EWS-Fli block	PAX8 reporter	KKLEB tox	CF NFkB block	HIF-2a inh
C[C@@H]1CN([C@@H](C)CO)C(=O)c2cc(NC(=O)Nc3ccc(F)cc3)ccc2O[C@@H]1CN(C)Cc1ccc(Oc2ccccc2)cc1	10	75*	-9	18	1
CCc1cccc2c(C(=O)CN3C(=O)NC4(CCCCCC4)C3=O)c[nH]c12	45	82*	-26	1	7
COc1cc(OC)cc(-c2sc3ccc(OC)cc3c2-c2ccc(OCCN3CCCCC3)cc2)c1	/	/	-75*	69*	-23
CC(C)CC#Cc1ccc2c(c1)O[C@@H](CN(C)C(=O)Nc1ccccc1F)[C@@H](C)CN([C@H](C)CO)S2(=O)=O	2	/	/	/	/
Cc1ccc(S(=O)(=O)/N=C2\C=C(Nc3cccc(C(=O)O)c3)C(=O)c3ccccc32)c(C)c1	-67	10	-38	92*	-89
COc1cc(NC(=O)c2ccccc2Cl)c2ncccc2c1	58*	27	2	18	-25
OCCSc1nc(-c2ccccc2)nc2ccc(F)cc12	3	11	-5	-16	-6
COc1cc(C(=O)NC(=S)N(CCc2ccccc2)CCc2ccccc2)cc(OC)c1OC	/	75*	-13	14	29
CCCCCc1cc(=O)oc2c(C(CCN3CCCCC3)c3ccc4c(c3)OCO4)c(OC)cc(OC)c12 (stereo unspecified)	21	88*	-11	13	13
O=S(=O)(NCC1CCCO1)c1cnc(Cl)c(Br)c1 (stereo unspecified)	12	110*	-13	-5	11
COc1ccc(C#Cc2ccc3c(c2)[C@]2(C(=O)N3)[C@H](c3ccc(OCCO)cc3)N3[C@H](c4ccccc4)[C@H](c4ccccc4)OC(=O)[C@H]3[C@@H]2C(N)=O)cc1	13	73*	/	/	/
CC(=O)C1(O)CCC2C3CC(C)C4=CC(=O)C=CC4(C)C3(F)C(O)CC21C (stereo unspecified)	-19	-6	36	71*	21
COc1ccc2c(c1)-c1c(sn(-c3ccccc3)c1=S)C(C)(C)N2	/	8	2	3	28
C[C@@H]1CN([C@H](C)CO)C(=O)c2cc(NC(=O)CCN3CCOCC3)ccc2O[C@H]1CN(C)Cc1ccc(C(=O)O)cc1	-12	/	/	/	/
CC(=O)Nc1ccc(S(=O)(=O)N(Cc2cccnc2)Cc2cc3ccccc3[nH]c2=O)cc1	/	71*	-24	81*	-13
OC[C@H]1O[C@@H](n2cnc3c(NC4CCCC4)ncnc32)[C@H](O)[C@@H]1O	-12	24	-18	-5	-4
C[C@@H]1CCCCO[C@@H](CN(C)Cc2ccc(C(F)(F)F)cc2)[C@H](C)CN([C@@H](C)CO)C(=O)c2cc(NC(=O)Cc3ccccc3)ccc2O1	14	81*	/	/	/
CNC[C@@H]1OCCCC[C@@H](C)Oc2ccc(NC(=O)NC3CCCCC3)cc2C(=O)N([C@H](C)CO)C[C@@H]1C	-1	-9	/	/	/
CC(=O)NC[C@@H]1[C@H](c2ccc(-c3ccccc3F)cc2)[C@H](CO)N1C(C)=O	-6	-3	/	/	/

Screening results (PubChem)
